In all, about 68,000 compounds went through this assay and about 2,700 (4%) showed an effect of 50% or more. For the sample, strong results were picked, then their nearest neighbours and some compounds at random.
System: Plasmodium berghei
Assay: Screen against P. berghei liver stage (PbLuc), transformed with Luciferase, at 2uM
Assay type: functional, HepG2
Conditions: tested at 2 uM

Structure (SMILES)	INHIBITION
CN1CCCCC1c1ncc2c(n1)CCN(Cc1ccc(F)cc1)C2 (stereo not drawn)	19.06%
CCOc1cc(C)nc(N2CCN(C(=O)c3csnn3)CC2)n1	-14.16%
CCc1nc(C)sc1CN1CC[C@](O)(CC)[C@H](O)C1	20.36%
COCC(=O)N1CCCC2(CCN(c3ccsc3)C2=O)C1 (stereo not drawn)	-68.7%
CC(C)c1cc(N[C@@H](CO)C(N)=O)n2nccc2n1	50.42%
Cc1ccc(C(=O)Oc2cc(=O)n3cccc(C)c3n2)cc1	-38.95%
Cc1cccc(C)c1OCCNC(=O)NC(C)c1nncn1C (stereo not drawn)	64.53%
CCC(C)(C)C(=O)Nc1ccc2ccn(CC(=O)NC)c2c1	24.51%
C[C@@H]1CN(CC(C)(C)N2CCOCC2)C[C@@]1(O)C1CC1	-10.59%
CN(Cc1ccc(O)cc1)C(=O)NC1CCCN(c2ncccn2)C1 (stereo not drawn)	36.95%
NC(=O)CCn1cc(CNCCCc2ccncc2)c2ccccc21	3.49%
Clc1ccc(-c2ccc(C3CNCCO3)nc2)cc1 (stereo not drawn)	39.65%
CC(=O)N1CCCC(c2ccc3sc(N)nc3n2)C1 (stereo not drawn)	17.01%
COc1ccccc1Oc1ncccc1CNC(=O)[C@H](N)CC(C)(C)C	62.39%
COc1ccc(N2CCC(N(C)C(=O)Nc3ccncc3)CC2)cc1	-18.09%
O=C(Nc1cc(CSCCO)ccn1)c1ccc(Cl)o1	-32.88%
Cc1nc(C)c(C(=O)N2CCCC(n3ccnc3C)C2)s1 (stereo not drawn)	45.49%
Cc1noc(C)c1C(=O)NCCN1CCN(S(C)(=O)=O)CC1	-41.64%
CC[C@@H]1N(Cc2ccc(OC)cc2)CCC[C@]12CCC(=O)N2CCOC	25.75%
c1cncc(O[C@H]2CC[C@H]3[C@H]2OCCN3C2CCCC2)c1	-74.01%
Cn1c(CC(=O)O)c(Sc2ccccc2)c2ccccc21	52.89%
N#Cc1ccccc1N1CCCN(C(=O)CCc2ccco2)CC1	75.56%
O=C(O)c1ccnc(SCC(=O)c2ccccc2)c1	25.23%
O=C(C1CCCO1)N1CCC(n2cc(-c3ccsc3)nn2)CC1 (stereo not drawn)	7.67%
CCCN1CCCn2nc(CNS(=O)(=O)c3cccc(F)c3)cc2C1	39.28%
Cn1cnc(S(=O)(=O)NCC2(O)CCOc3ccccc32)c1 (stereo not drawn)	45.19%
O=C(CC1CCCC1)N1C[C@@H]2C[C@@H]1CN2	30.4%
CCOC(=O)N1CC2(CCNCC2)c2cc(Cl)ccc21	-12.43%
